From PubChem BioAssay AID1508600 (Functional Genomics Laboratory (NCATS/FGL), 2020)
Out of some 53,000 sequences screened, about 3,700 (7%) were called active.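 Rule for the calls: active = gene knockdowns whose robust z-score for IL-1 alpha signal is at least 2 or at most -2, so actives lie on both sides; inactive = the rest.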 Shown is part of a subset that was picked to be rich in actives.

Experiment: Components of the Cytosolic LPS Sensing Pathway: Gene Identification via Genome-wide siRNA Screen;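 note: robust z of the log signal after scaling to non-targeting control siRNA wells of the plate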
Settings: RAW264.7 macrophages, IL-1a HTRF, actives lie on both sides, screened at 100 nM (by protocol), cells primed 5 h with Pam3CSK4 first
How it was run: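 Cells (RAW264.7, 1×10^4 per well) were transfected with siRNA at 100 nM and cultured 48h at 37 degrees C. Pam3CSK4 was added for 5 hours; LipidA transfection followed for 24 hour. IL-1a was then measured by HTRF.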

| Sequence | z-score |
| --- | --- |
| GGGUCCUAAGGGAUUUAUUTT against Klf16 | -0.49 (inactive) |
| GGGAAGAAAGGAUGGGAAATT against Fev | 0.355 (inactive) |
| GGACCUGGUAUCUCUAUAUTT against Rasgrp4 | -0.807 (inactive) |
| GCUGGAUAUUUCUAAGUAUTT against A26c3 | 1.9 (inactive) |
| GCAACAUGUAGGCAACAUCTT against Tmx2 | -0.179 (inactive) |
| CCCUUCUCACUAACAUACATT against Dach1 | 1.18 (inactive) |
| GGAGAUCAGCUGUCUAAUGTT against Tmem237 | -0.207 (inactive) |
| GGUUCAAGUGACCAAGUUCTT against Odf3 | -0.487 (inactive) |
| GGACUUCUCCUUUAAUAAUTT against Cox7a2l | -0.494 (inactive) |
| GGAUUCCAUCUUUGUAUGATT against Cbr4 | 0.689 (inactive) |
| GGUAAUUGAGUUUGACGAUTT against Ptprf | 0.585 (inactive) |
| GCUAUUUAGUUAGUUGUGUTT against Acbd3 | 0.334 (inactive) |
| GCUUACAUUAAAGGAUAUGTT against Rab5c | 2.17 (active) |
| GCUCCAUUAUGCCAGACUATT against Madcam1 | 0.8 (inactive) |
| GGUAGUGGACAGUUUUGACTT against Mrpl55 | 0.675 (inactive) |
| GCUUCUGUUCGUUACGUCCTT against Ndufc2 | 2.55 (active) |
| GGCGGAGAGGAAAUCUAUGTT against Mycs | 1.4 (inactive) |
| CCUCUCUAGGCCAUGUUCUTT against 1110008P14Rik | 0.381 (inactive) |
| CGGGAAGUAGUGCAACACCTT against Taldo1 | -0.902 (inactive) |
| GCUGAAUGCGACAUUUAUATT against Hk2 | 0.668 (inactive) |
| GCAAGUGUAGAUAAAGUAUTT against Msi2 | 0.751 (inactive) |
| GGCCAGAGCAUUUUCUUCATT against Pif1 | 0.72 (inactive) |

| Sequence | z-score |
| --- | --- |
| AAACCAUACUUGAAAGAAATT against Olfr943 | -0.36 (inactive) |
| GGGCUAAGUACCAAACUCATT against Ly6e | -1.71 (inactive) |
| CCAUCUAUCAACUUCUACATT against Sat1 | -0.34 (inactive) |
| GGAGGUCUGGAUUAACUGUTT against Cd163l1 | 2.2 (active) |
| CGGGUGCCGGAAAGUUUAUTT against Klf7 | 2.84 (active) |
| CCUGCUAAGAGAGUACUAUTT against Pglyrp2 | 1.51 (inactive) |
| GACCUACCAGAUGAAGGUCTT against Vmn1r28 | 0.29 (inactive) |
| GGAACCAGGUAGCAGAUCUTT against Cdk2ap2 | -2.61 (active) |
| GGAAGCAAUGUGAGAAAUUTT against Tmem91 | 2.54 (active) |
| GGGAUCAAUUUUGAAGAAUTT against Jmjd4 | -0.398 (inactive) |
| GGCGUGAAAAUAGGAGAAUTT against Extl2 | -1.77 (inactive) |
| CCUUGCUACUCUGAUAACGTT against Tmeff1 | 0.761 (inactive) |
| GACUAAACAGAUCUUCUCUTT against Klra15 | -0.651 (inactive) |
| GCAUACCCUAUUUAGUUUUTT against Gpr33 | -0.00896 (inactive) |
| GGACAGCUACCUCAUCCAUTT against Lpcat3 | 2.08 (active) |
| GGAUGAAAUCGCCAUAUGUTT against Snrnp48 | -1.89 (inactive) |
| GGAGUAAAUUGAGAAACCATT against Acsm5 | -0.149 (inactive) |
| GCAUCUGUGCCGAUUAAAATT against Asb15 | 1.32 (inactive) |
| CCUAAUGGAAGGGAAGCCATT against Cox19 | -2.06 (active) |
| GGACUUGAUCAAUGGCUAUTT against Wscd1 | -0.043 (inactive) |
| GGCGACAUGAAAGAAGGCATT against Klk6 | 2.61 (active) |
| CGGAUACCGUAGUUUGGUGTT against Lipe | 1.51 (inactive) |

| Sequence | z-score |
| --- | --- |
| GUCUGAGCGACUGUCUCCATT against Mef2b | -2.17 (active) |
| GGAAAUGGAGAAAUAUGCATT against Plod3 | -0.167 (inactive) |
| GGAGACACCAGACCAACAATT against Gm5458 | 0.242 (inactive) |
| GCCUAAGCCCUUAAAGCGUTT against Lrrc41 | 0.643 (inactive) |
| GCUGGUUUCAUCCGCCAUATT against Dvl3 | 1.18 (inactive) |
| GCCAAUGAAAGAGACGUAGTT against Fam81a | -0.421 (inactive) |
| GGGACAACAUGGAUUCAAGTT against Sult1c2 | 0.685 (inactive) |
| GGCAGUUCAAAAGACCACATT against Zcchc7 | 2.38 (active) |
| GCCAUCUGCUUUAACCUCUTT against Aebp2 | 0.238 (inactive) |
| GGGACAAUACCAAUUUCUCTT against Car15 | -0.209 (inactive) |
| GGCAGCAUUGAGUGUGUGATT against Asb13 | 2.53 (active) |
| AACCAUGAUGCUUACGUUUTT against S100a10 | 0.285 (inactive) |
| UUCACUGUAAGAAUUGUCUTT against Vmn1r93 | -2.11 (active) |
| GCAUUGAAGUCACCUCCACTT against Clcn2 | 0.161 (inactive) |
| CCUAUGCAUCAGACCUUUGTT against Nedd9 | 2.7 (active) |
| GGUCUGAAAAUGGAAUACCTT against Vps13a | 1.8 (inactive) |
| GGAAAGCCACUGUGUAAAATT against Armc9 | 0.594 (inactive) |
| GGUUUCCUUUUUGUUCAUUTT against Dlg3 | 0.566 (inactive) |
| GGGUUAAGCGCAAGUGUAATT against Degs2 | 0.331 (inactive) |
| GGGCAGAUGUAAUUCUUGUTT against Ctsm | 1.91 (inactive) |
| AGUGUAACUGCAGAAGCCUTT against Olfr207 | -1.3 (inactive) |
| GCAUUGGUGUUUAGUUGGUTT against Gdf2 | 1.11 (inactive) |

| Sequence | z-score |
| --- | --- |
| GGACAAGUUUGACUGUUACTT against Als2cl | 0.158 (inactive) |
| GGGUUUUCGGGAGAUCUGUTT against Ltbp4 | -0.44 (inactive) |
| GGGAUAACCAGUGAAUUUATT against Pcdhb15 | 2.23 (active) |
| GCUGCACCAUGAAUGAGUCTT against Il4 | 0.819 (inactive) |
| GGAGUGCUUUUAAAUCCCUTT against Rreb1 | -1.43 (inactive) |
| GCCAGUACUUAGGUCUAAGTT against Mrps25 | 1.24 (inactive) |
| CCAACCUAAACAAUGCAUUTT against Actn4 | -0.431 (inactive) |
| CGGCUUAUGAGUUAAAGACTT against Rad51b | -1.03 (inactive) |
| GCCUUUGAGGUUAUGAUCATT against Klk7 | -1.09 (inactive) |
| GGCUGAUGAUACUUAAACATT against Vmn1r83 | -1.26 (inactive) |
| CCCGUUGUAUACAAAUACCTT against Tmem41b | 0.579 (inactive) |
| GGUAUACUAACUUUUAAGGTT against Fmo1 | -0.228 (inactive) |
| GCUUCACAUGAAGCAACCUTT against Fam149b | -0.102 (inactive) |
| GGCAUUGUAACCCUUGUAATT against Zscan26 | -0.684 (inactive) |
| GGCCAACUUUUUUCACCCATT against Git1 | -2.19 (active) |
| GGGAACCUUACUGUGUUAUTT against Gpr85 | 0.477 (inactive) |
| GGGAGUCUGGUGGAUUGAUTT against Rln1 | 0.0253 (inactive) |
| CGCUCCAUUGCUCAGUAUUTT against Vtn | 1.63 (inactive) |
| GAGUGUGCAUUUUGUUAGUTT against Olfr136 | 0.763 (inactive) |
| GGAAGAACUGAUUGAAGAGTT against Sptlc1 | -0.789 (inactive) |
| GGCCUCACAGUGCUUUCUCTT against Olfr1232 | 0.0779 (inactive) |
| CCUGGUUUACAUGUACGGGTT against Tap2 | 0.494 (inactive) |

| Sequence | z-score |
| --- | --- |
| GGCCCUGUGUCAAAUCAGUTT against Zfand6 | 2.1 (active) |
| CCUCUACAUCCAGGAAUGATT against Map4k1 | -0.546 (inactive) |
| GGACAUCAAGAAGGACAAATT against Ppp2r5d | 0.874 (inactive) |
| CCUCAUUCGAUACAUCUGUTT against Ints3 | 0.319 (inactive) |
| GCUACGUUCAGUUCCAUUGTT against Eddm3b | -0.321 (inactive) |
| GGUACUACAAGCUAGCUGUTT against Scd4 | -0.114 (inactive) |
| GCUUUCAUAGCUGGAAACCTT against Olfr173 | 0.452 (inactive) |
| GGUGACUUGGAAGAGCCCATT against Il1rapl2 | -0.637 (inactive) |
| GGCUCAAGUAUGAGUCUCATT against Calhm2 | 0.73 (inactive) |
| GGUCUCAAUAAACUUCAGGTT against Mfap4 | 0.926 (inactive) |
| CCAUUGACUUACUUCUAAGTT against Gimap6 | 0.58 (inactive) |
| GGGAUUUGUUGUCUAAGAUTT against Mapk10 | -0.54 (inactive) |
| CCAAGCCUUAAUAAGUCAATT against Ccp110 | -2.52 (active) |
| GGAAUUGGUUCAGAAAUAUTT against Rtn4 | 3.09 (active) |
| GGACAACGUGCUCAUUAGUTT against Zfp709 | 0.0713 (inactive) |
| GGAGCUGUCUCUACGAAACTT against Myoz3 | 1.27 (inactive) |
| CGUUUUUCUCUAACUUACATT against Ldlrad3 | 2.6 (active) |
| GCCACUCAGAGUGUGGAGUTT against Ddx20 | -0.95 (inactive) |
| GGACACUUCCAUGUGCUACTT against Cep19 | 2.14 (active) |
| UUGUUAUAGCACUUCCAAATT against Vwa3b | 2.12 (active) |
